An excerpt weighted towards active compounds, which were near 1.4% of everything screened.
RAD54 inh: inhibitors of human RAD54 branch migration, primary screen, biochemical, fluorescence, single point; RAD54 Holliday junction branch migration, FAM/BHQ fluorescence; inhibition, % at 10.4 µM; 360,000 compounds, 0.14% hits;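 active = mean normalized replicate activity at least 40 and at least half of replicates scoring 40 or more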;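 also: 0% = median of neutral control wells and 100% = median of positive control wells; inhibitors cause a drop in the FAM fluorescence signal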
INS-1E GSIS act: GLuc luminescence reporter in INS-1E cells, primary screen for activators of glucose-dependent secretion of insulin; AID 743287, 2014; 370,000 compounds, 0.61% hits; activation, % at 16.6 µM; INS-1E GLuc reporter insulin secretion, 2-3 h;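 active = lowest replicate activation of at least 40%, so every replicate reaches that level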;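 also: 0% = median of neutral control wells and 100% = median of IBMX positive control wells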
MLL AF4-AF9 inh: inhibitors of AF4 peptide binding to AF9, primary screen, biochemical, AlphaScreen, biotin-AF4 peptide, FLAG-AF9, single point; Protein AF-9 (Homo sapiens), P42568; inhibition, % at 10 µM; 350,000 compounds, 0.47% hits; AID 651704, 2012;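 active = every replicate reaching a set inhibition limit, whatever the replicate mean, cut at about 25% in these data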;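 also: 0% = plate neutral control median and 100% = total signal loss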
ERAP1 inh: human ERAP1 aminopeptidase inhibitors, primary screen, biochemical, single point, plate reader. Endoplasmic reticulum aminopeptidase 1 (Homo sapiens), Q9NZ08. inhibition, % at 10.7 µM. 340,000 compounds, 0.15% hits. recombinant ERAP1, Leu-AMC fluorescence, 60 min;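 active = mean replicate inhibition of at least 30%, or all replicates individually reaching that 30% level; inactive = mean below 30% and not every replicate reaching it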;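 also: 0% = neutral control wells and 100% = L-leucinethiol positive control wells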
Target sequence (Q9NZ08 whole entry, looked up): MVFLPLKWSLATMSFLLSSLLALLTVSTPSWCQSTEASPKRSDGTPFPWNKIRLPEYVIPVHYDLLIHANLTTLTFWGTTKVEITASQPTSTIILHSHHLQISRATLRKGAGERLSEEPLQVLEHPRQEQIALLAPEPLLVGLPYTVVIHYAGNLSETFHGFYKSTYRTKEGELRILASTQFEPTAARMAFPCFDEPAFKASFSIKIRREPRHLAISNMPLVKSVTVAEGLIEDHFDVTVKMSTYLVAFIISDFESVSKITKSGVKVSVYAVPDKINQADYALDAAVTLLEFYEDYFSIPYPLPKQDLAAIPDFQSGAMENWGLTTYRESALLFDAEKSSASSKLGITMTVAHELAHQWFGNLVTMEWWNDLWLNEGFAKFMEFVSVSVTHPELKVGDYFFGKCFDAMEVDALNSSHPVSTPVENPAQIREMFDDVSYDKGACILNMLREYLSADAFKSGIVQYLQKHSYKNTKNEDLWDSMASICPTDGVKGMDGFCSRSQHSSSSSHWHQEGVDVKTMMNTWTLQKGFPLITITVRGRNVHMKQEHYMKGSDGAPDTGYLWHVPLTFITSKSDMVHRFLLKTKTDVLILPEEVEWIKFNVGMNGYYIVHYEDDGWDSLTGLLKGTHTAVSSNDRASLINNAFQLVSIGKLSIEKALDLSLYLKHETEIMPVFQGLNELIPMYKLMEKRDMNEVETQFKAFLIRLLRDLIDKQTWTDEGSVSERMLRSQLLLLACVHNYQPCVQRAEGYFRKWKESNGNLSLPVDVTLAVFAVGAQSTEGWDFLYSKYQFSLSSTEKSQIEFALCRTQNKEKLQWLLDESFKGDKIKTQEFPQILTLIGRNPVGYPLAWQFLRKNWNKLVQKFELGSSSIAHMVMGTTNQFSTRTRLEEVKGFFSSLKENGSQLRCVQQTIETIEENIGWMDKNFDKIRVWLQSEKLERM
PGC1a acetyl inh: inhibitors of PGC1a acetylation signal, primary screen, cell-based, U2OS, AlphaScreen, inhibitor mode. AID 651687, 2012. inhibition, % at 15.6 µM. 350,000 compounds, 0.17% hits. AlphaScreen anti-acetyl-lysine; with virally co-expressed GCN5 acetyltransferase;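 active = every replicate shows inhibition of at least 40%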;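 also: 0% = neutral control wells and 100% = positive control wells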
RAD52 anneal inh: RAD52 DNA annealing inhibitors, primary screen, biochemical, FRET, single point, set 2 | recombinant RAD52 DNA annealing, FRET fluorescence | inhibition, % at 18.7 µM | 360,000 compounds, 0.46% hits | DNA repair protein RAD52 homolog (Homo sapiens), P43351;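 active = every replicate showing at least 50% inhibition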
Numbers without * were called inactive; ? = inconclusive; / = no result shown.

SMILES	RAD54 inh	INS-1E GSIS act	MLL AF4-AF9 inh	ERAP1 inh	PGC1a acetyl inh	RAD52 anneal inh
COc1ccc2c3c(n(C)c2c1)[C@@H](CO)N(CC1CC1)CC31CCN(C(=O)CN(C)C)CC1	/	4	22	3	/	73*
Cc1ccc(C(=O)c2sc(Nc3ccccc3)c(C#N)c2N)cc1	/	43*	/	/	/	/
Cc1ccc(CSCc2ccc(C(=O)NCCCN3CCOCC3)o2)cc1	-4	-3	-1	0	4	-10
COc1ccc2c3c(n(C)c2c1)[C@@H](CO)NCC31CCN(Cc2ccc(-c3ccccn3)cc2)CC1	/	4	?	3	-7	83*
C[C@H](CO)N1C[C@H](C)[C@H](CN(C)C)Oc2cc(C3=CCCCC3)ccc2S1(=O)=O	/	-2	/	/	-23	/
COc1ccc(F)cc1C(=O)C1CCCN(C(=O)c2ccc(C(C)=O)s2)C1 (stereo not drawn)	-7	76*	0	-1	15	-6
COc1cccc(-c2cc(C(F)(F)F)nc(-n3cc(C)cn3)n2)c1	/	-4	-5	/	7	-7
Fc1ccc(F)c(CN2[C@@H]3CNC[C@H]2C3c2ccc(-c3ccccc3)cc2)c1 (stereo partly drawn)	/	-11	3	-2	/	18
CS(=O)(=O)c1ccc(N)c(SSc2cc(S(C)(=O)=O)ccc2N)c1	-8	12	-16	39*	2	-12
CO[C@@H]1CN(C)C(=O)c2cc(NS(=O)(=O)c3cccc(F)c3)ccc2OC[C@H](C)NC[C@H]1C	6	9	-3	/	-4	4
COc1ccc(-c2noc(CCCC(=O)Nc3cccnc3)n2)cc1OC	/	/	-1	-1	4	-6
CCCNC(=O)NC[C@@H]1CC[C@H]2[C@H](CN2C(=O)C2CCOCC2)O1	/	/	0	0	1	0
Cc1ccc2c(c1)N(CCCC(=O)NCCCN1CCCC1=O)C(=O)CO2	1	/	49*	-2	-25	3
Cc1cccc(NC(=O)CNC(=O)COc2ccc(C(=O)c3ccc(F)cc3)cc2)c1C	/	0	/	/	/	/
COc1ccc2c3c(n(C)c2c1)[C@@H](CO)N(Cc1ccc(Cl)cc1)CC31CCN(CC2CC2)CC1	/	-18	37*	-1	-31	14
CNc1nc(Nc2ccc(C(=O)OC)cc2)c2sccc2n1	-9	/	/	/	/	/
c1cc[n+](CCC[n+]2ccccc2)cc1	-4	5	-2	110*	7	-5
CSc1ccccc1C(=O)OCC(=O)Nc1cccnc1Cl	-1	43*	-2	-2	-5	-4
O=C(NCC[C@H]1CC[C@H](NC(=O)c2cccnc2)[C@H](CO)O1)Nc1ccc(Cl)cc1	10	-18	9	0	-8	14
COc1ccc(NC(=O)Nc2ccc3c(c2)C(=O)N([C@H](C)CO)C[C@H](C)[C@H](CN(C)Cc2ccc(C(F)(F)F)cc2)OCCCC[C@H](C)O3)cc1	-1	-8	-5	-5	-21	-15
COC(=O)CSc1nc2ccccc2nc1SCC(=O)OC	12	67*	/	/	-8	/
Cc1cccc(CS(=O)(=O)c2ncc(Cl)c(C(=O)Nc3c(C)cccc3C)n2)c1	-7	80*	-10	-2	/	-12
CC(C)n1nc(C(=O)Nc2ccccc2N2CCOCC2)c2ccccc2c1=O	/	120*	/	/	/	/
O=C(NCCN1CCOCC1)c1c(O)nc2ccccn2c1=O	-12	0	-1	-6	2	-6
COc1ccc(CCNC(=O)CSC(=O)c2ccccc2)cc1OC	/	46*	-2	0	/	-10
SMILES	RAD54 inh	INS-1E GSIS act	MLL AF4-AF9 inh	ERAP1 inh	PGC1a acetyl inh	RAD52 anneal inh
COc1ccc(S(=O)(=O)N(C)C[C@@H]2Oc3ccc(NC(=O)Nc4ccccc4)cc3CC(=O)N([C@@H](C)CO)C[C@@H]2C)cc1	72*	-30	3	1	0	0
COc1cc(/C=C2\SC(=Nc3ccccc3)N(CCc3c[nH]c4ccccc34)C2=O)ccc1OC(C)C(=O)O (stereo not drawn)	/	-6	/	/	/	/
CO[C@@H]1CN(C)C(=O)c2ccc(NC(=O)c3cccc(F)c3)cc2OC[C@H](C)N(C)C[C@@H]1C	/	11	/	/	7	/
COc1ccc(Nc2nc(C)cc(C)c2C(N)=O)cc1	8	-1	/	/	14	/
CCCC(=O)Nc1ccc2c(c1)OC[C@H](C)N(C(=O)CC1CC1)C[C@@H](C)[C@@H](OC)CN(C)C2=O	-3	2	-2	-3	1	-4
CC(C)(C)c1ccc(S(=O)(=O)N2CC(C(=O)O)Oc3ccc(Cl)cc32)cc1 (stereo not drawn)	0	142*	-2	4	5	-10
COc1ccc(-c2ccc3c(c2)[C@@H]2[C@@H](CCN2C(=O)C2CCOCC2)[C@@H](CO)N3C)cc1	15	9	/	/	11	/
O=c1c(Cl)c(NCCO)cnn1-c1cccc(Cl)c1	/	46*	0	8	0	-4
COC(=O)CS(=O)(=O)c1nnc([C@H](Cc2ccccc2)NC(=O)OC(C)(C)C)o1	/	/	/	/	-5	/
Cc1oc2c(c(C)cc3oc(=O)c(CC(=O)N[C@@H](CC(C)C)C(=O)O)c(C)c32)c1C	5	9	-30	15	6	-17
Cc1ccc(C)c(OCC(=O)N/N=C/c2c(C)nn(-c3ccccc3)c2Cl)c1C	/	297*	/	/	/	/
COc1ccc(NC(=O)N2CCCCN3[C@@H](CO)[C@@H](c4ccc(-c5ccccc5F)cc4)[C@@H]3C2)cc1	20	-17	3	1	-26	65*
COc1ccc2c3c([nH]c2c1)[C@H](CO)N(Cc1ccccc1OC)CC31CN(C)C1	/	-6	20	53*	10	45
CCCC(=O)Nc1ccc2c(c1)C(=O)N(C)[C@@H]1CC[C@@H](CC(=O)Nc3cn(C)nc3C)O[C@@H]1CO2	-5	10	0	1	4	-7
CC=Cc1ccc2n(c1=O)C[C@H]1[C@H](CO)[C@@H](C(=O)Nc3ccc(-c4ccccc4)cc3)[C@@H]2N1CC (mixture of isomers)	/	-14	12	0	-23	25
O=C(Nc1ccnn1C1CCN(C2CCC2)CC1)c1ccccc1Cl	-3	64*	0	-1	9	0
c1ccc2c(NCC3CCCO3)nc(N3CCCCC3)nc2c1 (stereo not drawn)	-7	45*	?	/	-30	-2
CC#CC[N+](C)(C)CCCCCCCC	-12	6	-2	/	5	-6
C[C@H](CO)N1C[C@H](C)[C@@H](CN(C)Cc2ccc(Cl)c(Cl)c2)Oc2ccc(NC(=O)Nc3cccc4ccccc34)cc2CC1=O	-5	-1	2	-1	3	54*
CN1CCN(C(c2ccc(F)cc2)c2ccc3cccnc3c2O)CC1 (stereo not drawn)	-8	/	/	/	1	/
